Targets with a hit are over-represented here; the source holds about 7,900 in all. About 0.6% of all pairs of compound and target were hits.
Key:
Assay in all cases: log2 fold change, soluble protein after heating vs DMSO (PISA); higher = thermal stabilisation; K562 cells, 10 uM, 30 min; active = over 0.2 and 3.5 SD of the protein, either way, in both replicates (recomputed)
IRAK-1-4 Inhibitor I = compound: C1COCCN1CCN2C3=CC=CC=C3N=C2NC(=O)C4=CC(=CC=C4)[N+](=O)[O-] [IRAK-1-4 Inhibitor I]
In short: (§1)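 Quantification of soluble protein used TMTpro 16plex LC-MS/MS, with channel sums equalised. Samples were the supernatant after 21,000xg for 90 min of pooled aliquots from K562 cells (2×10^6 cells/mL) treated with 10 μM compound for 30 min, heated for 3 min over 48°C-58°C, and extracted in PBS with 0.5% NP-40 at 4°C. Values, from duplicates, describe thermal stability against control samples on a log2 fold-change scale.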

ibrutinib = compound: C=CC(=O)N1CCC[C@@H](n2nc(-c3ccc(Oc4ccccc4)cc3)c3c(N)ncnc32)C1 [ibrutinib]
In short: as §1

[1] = compound: CC(=O)c1cnc2ccc(-c3cc(Cl)c(O)c(Cl)c3)nc2c1N[C@H]1CC[C@H](CN(C)C)CC1
In short: as §1

ralimetinib = compound: CC(C)(C)Cn1c(N)nc2ccc(-c3[nH]c(C(C)(C)C)nc3-c3ccc(F)cc3)nc21 [ralimetinib]
In short: as §1

[2] = compound: CC(C)(O)CC(=O)NCCn1ccc2ncnc(Nc3ccc(Oc4cccc(C(F)(F)F)c4)c(Cl)c3)c21
In short: as §1

[3] = compound: CC(C)C1=C2N=C(C=C(N2N=C1)NCC3=CC=CC=C3)NCCCCCCN
In short: as §1

[4] = compound: CC(C)C[C@@H](C=O)NC(=O)[C@H](CC(C)C)NC(=O)[C@H](CC(C)C)NC(=O)OCc1ccccc1
In short: as §1

pinometostat = compound: CC(C)N(C[C@H]1O[C@@H](n2cnc3c(N)ncnc32)[C@H](O)[C@@H]1O)[C@H]1C[C@@H](CCc2nc3cc(C(C)(C)C)ccc3[nH]2)C1 [pinometostat]
In short: as §1

[5] = compound: CC1=C(C(CC(=O)N1)C2=CC=C(C=C2)C(F)(F)F)C(=O)NC3=C(C=C4C(=C3)C=NN4)F
In short: as §1

[6] = compound: CC1=C(C2=C(C=C1)C(=O)C3=CC=CC=C3N2CCCN)C
In short: as §1

Measured: log2 fold change

REL (UniProt Q04864)
Chain of UniProt Q04864 (Q04864 whole entry, looked up): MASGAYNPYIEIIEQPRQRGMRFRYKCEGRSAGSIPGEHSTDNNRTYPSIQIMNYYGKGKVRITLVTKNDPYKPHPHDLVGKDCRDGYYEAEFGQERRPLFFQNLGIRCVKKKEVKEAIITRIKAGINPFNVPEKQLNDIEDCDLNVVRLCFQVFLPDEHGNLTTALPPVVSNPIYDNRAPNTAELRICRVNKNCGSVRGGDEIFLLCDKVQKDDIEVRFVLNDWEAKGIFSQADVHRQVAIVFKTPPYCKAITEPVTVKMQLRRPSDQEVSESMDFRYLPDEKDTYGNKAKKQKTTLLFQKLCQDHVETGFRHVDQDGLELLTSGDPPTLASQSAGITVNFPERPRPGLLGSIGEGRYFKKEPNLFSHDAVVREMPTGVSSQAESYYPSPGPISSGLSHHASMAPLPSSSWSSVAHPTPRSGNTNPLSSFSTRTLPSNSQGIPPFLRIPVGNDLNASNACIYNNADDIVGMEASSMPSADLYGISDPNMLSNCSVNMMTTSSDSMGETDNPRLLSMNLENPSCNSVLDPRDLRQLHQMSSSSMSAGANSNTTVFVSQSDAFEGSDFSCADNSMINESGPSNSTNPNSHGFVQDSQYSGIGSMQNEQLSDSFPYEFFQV
inactive: IRAK-1-4 Inhibitor I -0.046 | ibrutinib -0.095 | [1] -0.017 | ralimetinib 0.037 | [2] -0.093 | [3] -0.074 | [4] 0.062 | pinometostat 0.089 | [5] -0.039 | [6] 0.005

SCAF11 (UniProt Q99590)
inactive: IRAK-1-4 Inhibitor I 0.076 | ibrutinib 0.099 | ralimetinib 0.166 | [2] -0.084 | [3] 0.134 | [4] 0.213 | pinometostat 0.157 | [5] -0.036 | [6] 0.112
active: [1] 0.714

RBM22 (UniProt Q9NW64)
inactive: IRAK-1-4 Inhibitor I 0.014 | ibrutinib -0.032 | [1] 0.029 | ralimetinib 0.048 | [2] 0.071 | [3] 0.068 | [4] 0.104 | pinometostat 0.015 | [5] 0.041 | [6] 0.124

SAMSN1 isoform 3 (UniProt Q9NSI8)
inactive: IRAK-1-4 Inhibitor I 0.028 | ibrutinib -0.021 | [1] -0.125 | ralimetinib -0.016 | [2] -0.034 | [3] -0.095 | [4] 0.041 | pinometostat 0.014 | [5] 0.023 | [6] 0.008

RAB3GAP2 (UniProt Q9H2M9)
inactive: IRAK-1-4 Inhibitor I -0.079 | ibrutinib -0.016 | [1] -0.031 | ralimetinib 0.03 | [2] 0 | [4] 0.026 | pinometostat 0.115 | [5] 0.004 | [6] -0.016
active: [3] -0.26

RPL31 (UniProt P62899)
inactive: IRAK-1-4 Inhibitor I -0.168 | ibrutinib -0.021 | [1] 0.138 | ralimetinib 0.1 | [2] 0.052 | [3] -0.013 | [4] 0.14 | pinometostat 0.273 | [5] -0.006
active: [6] -0.625

SCCPDH (UniProt Q8NBX0)
inactive: IRAK-1-4 Inhibitor I -0.005 | ibrutinib 0.061 | [1] 0.031 | ralimetinib 0.059 | [2] 0.156 | [3] 0.038 | [4] -0.032 | pinometostat -0.073 | [5] -0.031 | [6] 0.023

SEC16A isoform 5 (UniProt O15027)
inactive: IRAK-1-4 Inhibitor I -0.136 | ibrutinib -0.062 | [1] -0.069 | ralimetinib 0.172 | [2] -0.177 | [4] 0.046 | pinometostat 0.097 | [5] -0.027 | [6] 0.025
active: [3] -0.282

SFXN5 (UniProt Q8TD22)
Chain of UniProt Q8TD22 (Q8TD22 whole entry, looked up): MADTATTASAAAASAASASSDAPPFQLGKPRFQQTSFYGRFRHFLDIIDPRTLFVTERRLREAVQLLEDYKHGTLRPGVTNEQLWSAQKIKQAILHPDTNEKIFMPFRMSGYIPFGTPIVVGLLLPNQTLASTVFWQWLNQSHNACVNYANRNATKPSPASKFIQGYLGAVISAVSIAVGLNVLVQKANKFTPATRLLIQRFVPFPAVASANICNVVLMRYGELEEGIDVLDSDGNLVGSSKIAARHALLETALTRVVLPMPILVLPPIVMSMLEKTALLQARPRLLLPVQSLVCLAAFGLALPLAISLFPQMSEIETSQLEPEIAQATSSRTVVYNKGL
inactive: IRAK-1-4 Inhibitor I 0.225 | ibrutinib -0.048 | [1] -0.013 | ralimetinib -0.001 | [2] -0.175 | [3] -0.083 | [4] 0.187 | pinometostat 0.03 | [5] 0.008 | [6] 0.09

REEP4 (UniProt Q9H6H4)
Chain of UniProt Q9H6H4 (Q9H6H4 whole entry, looked up): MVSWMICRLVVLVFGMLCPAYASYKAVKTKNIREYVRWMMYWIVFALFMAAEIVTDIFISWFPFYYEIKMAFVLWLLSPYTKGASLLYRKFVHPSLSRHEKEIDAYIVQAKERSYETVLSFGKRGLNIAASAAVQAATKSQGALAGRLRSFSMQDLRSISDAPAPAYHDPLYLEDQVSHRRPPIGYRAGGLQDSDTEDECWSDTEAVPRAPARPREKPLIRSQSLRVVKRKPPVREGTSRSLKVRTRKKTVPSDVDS
inactive: IRAK-1-4 Inhibitor I 0.005 | ibrutinib -0.003 | [1] -0.198 | ralimetinib 0.164 | [2] -0.049 | [3] -0.157 | [4] 0.041 | pinometostat 0.13 | [5] 0.04 | [6] 0.036

RARS (UniProt P54136)
inactive: IRAK-1-4 Inhibitor I -0.087 | ibrutinib -0.024 | [1] 0.12 | ralimetinib 0.097 | [2] -0.001 | [4] 0.096 | pinometostat 0.32 | [5] 0.03 | [6] 0.009
active: [3] -0.545

RPS3 (UniProt P23396)
inactive: IRAK-1-4 Inhibitor I -0.091 | ibrutinib 0.02 | [1] 0.051 | ralimetinib 0.034 | [2] 0.005 | [3] -0.096 | [4] 0.016 | pinometostat 0.128 | [5] 0.031
active: [6] -0.497

RB1 (UniProt P06400)
active: [1] -0.761 | [3] -0.386
inactive: IRAK-1-4 Inhibitor I 0.015 | ibrutinib 0.025 | ralimetinib -0.06 | [2] -0.054 | [4] 0.032 | pinometostat -0.006 | [5] -0.007 | [6] -0.035

RALA (UniProt P11233)
Chain of UniProt P11233 (P11233 whole entry, looked up): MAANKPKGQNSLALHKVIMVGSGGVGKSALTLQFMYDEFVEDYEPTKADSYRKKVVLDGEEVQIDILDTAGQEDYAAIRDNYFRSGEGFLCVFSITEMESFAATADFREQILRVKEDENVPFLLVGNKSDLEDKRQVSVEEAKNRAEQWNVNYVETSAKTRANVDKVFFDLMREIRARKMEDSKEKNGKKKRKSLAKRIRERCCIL
inactive: IRAK-1-4 Inhibitor I -0.005 | ibrutinib 0.038 | [1] 0.018 | ralimetinib -0.113 | [2] 0.096 | [3] 0.103 | [4] -0.033 | pinometostat -0.123 | [5] -0.024 | [6] 0.054

SLC1A5 (UniProt Q15758)
Chain of UniProt Q15758 (Q15758 whole entry, looked up): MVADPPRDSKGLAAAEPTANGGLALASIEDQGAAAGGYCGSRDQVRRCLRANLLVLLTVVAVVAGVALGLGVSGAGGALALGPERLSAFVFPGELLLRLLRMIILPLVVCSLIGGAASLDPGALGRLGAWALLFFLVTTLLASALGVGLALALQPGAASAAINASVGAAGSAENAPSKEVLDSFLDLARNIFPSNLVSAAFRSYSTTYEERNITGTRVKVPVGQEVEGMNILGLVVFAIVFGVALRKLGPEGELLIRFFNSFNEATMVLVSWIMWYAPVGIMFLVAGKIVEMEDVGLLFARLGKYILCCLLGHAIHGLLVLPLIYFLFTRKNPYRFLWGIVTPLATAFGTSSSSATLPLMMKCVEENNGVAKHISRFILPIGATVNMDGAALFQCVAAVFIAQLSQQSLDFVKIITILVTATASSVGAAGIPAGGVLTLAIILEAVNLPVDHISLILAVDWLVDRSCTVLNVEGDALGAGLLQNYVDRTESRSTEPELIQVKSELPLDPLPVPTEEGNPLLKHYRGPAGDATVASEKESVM
inactive: IRAK-1-4 Inhibitor I 0.035 | ibrutinib 0.028 | [1] 0.013 | ralimetinib 0.046 | [2] -0.002 | [3] 0.23 | [4] -0.052 | pinometostat -0.034 | [5] -0.012 | [6] -0.014

RHOXF2 (UniProt Q9BQY4)
inactive: IRAK-1-4 Inhibitor I 0.012 | ibrutinib 0.003 | [1] 0.002 | ralimetinib 0.051 | [2] -0.031 | [3] -0.03 | [4] 0.027 | pinometostat -0.037 | [5] 0.027 | [6] -0.007

RPL38 (UniProt P63173)
inactive: IRAK-1-4 Inhibitor I 0.014 | ibrutinib 0.01 | [1] 0 | ralimetinib 0.043 | [2] 0.113 | [3] 0 | [4] 0.124 | pinometostat 0.07 | [5] 0.013 | [6] -0.026

SCPEP1 (UniProt Q9HB40)
Chain of UniProt Q9HB40 (Q9HB40 whole entry, looked up): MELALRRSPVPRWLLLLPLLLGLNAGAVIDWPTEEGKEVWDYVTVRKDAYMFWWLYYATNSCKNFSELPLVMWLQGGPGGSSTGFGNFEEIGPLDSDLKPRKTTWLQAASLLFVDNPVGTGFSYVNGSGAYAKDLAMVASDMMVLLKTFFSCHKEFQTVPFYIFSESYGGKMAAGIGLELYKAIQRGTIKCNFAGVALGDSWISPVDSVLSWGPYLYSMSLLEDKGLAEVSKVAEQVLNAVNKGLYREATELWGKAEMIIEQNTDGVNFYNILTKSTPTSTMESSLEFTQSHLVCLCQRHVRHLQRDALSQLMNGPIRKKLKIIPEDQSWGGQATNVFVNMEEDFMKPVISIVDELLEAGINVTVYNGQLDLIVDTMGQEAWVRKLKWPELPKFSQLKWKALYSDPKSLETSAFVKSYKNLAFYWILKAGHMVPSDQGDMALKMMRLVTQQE
active: [3] -0.5
inactive: IRAK-1-4 Inhibitor I 0.044 | ibrutinib 0.072 | [1] -0.008 | ralimetinib -0.005 | [2] -0.038 | [4] 0.007 | pinometostat -0.032 | [5] -0.006 | [6] 0.073

RHOA (UniProt P61586)
inactive: IRAK-1-4 Inhibitor I 0.108 | ibrutinib -0.015 | [1] 0.047 | ralimetinib 0.251 | [2] -0.034 | [3] 0.063 | [4] -0.07 | pinometostat -0.023 | [5] 0.002 | [6] -0.007

RTF2 (UniProt Q9BY42)
Chain of UniProt Q9BY42 (Q9BY42 whole entry, looked up): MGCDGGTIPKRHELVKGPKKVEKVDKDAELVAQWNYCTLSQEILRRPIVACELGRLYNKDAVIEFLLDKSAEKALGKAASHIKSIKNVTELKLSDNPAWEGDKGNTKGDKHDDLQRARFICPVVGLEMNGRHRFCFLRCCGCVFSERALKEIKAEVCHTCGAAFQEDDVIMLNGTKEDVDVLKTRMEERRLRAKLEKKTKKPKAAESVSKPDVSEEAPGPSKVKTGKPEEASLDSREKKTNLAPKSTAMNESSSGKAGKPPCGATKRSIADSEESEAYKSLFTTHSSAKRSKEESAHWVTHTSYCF
inactive: IRAK-1-4 Inhibitor I 0 | ibrutinib -0.096 | [1] -0.017 | ralimetinib -0.022 | [2] 0.032 | [3] 0.164 | [4] 0.098 | pinometostat -0.059 | [5] -0.025 | [6] -0.054

RETREG3 (UniProt Q86VR2)
inactive: IRAK-1-4 Inhibitor I 0.117 | ibrutinib -0.002 | [1] -0.01 | ralimetinib -0.036 | [2] -0.04 | [3] -0.167 | [4] 0.007 | pinometostat 0.035 | [5] -0.024 | [6] -0.016

RPS18 (UniProt P62269)
active: [6] -0.531
inactive: IRAK-1-4 Inhibitor I -0.099 | ibrutinib 0.053 | [1] 0.052 | ralimetinib 0.055 | [2] 0.06 | [3] -0.043 | [4] 0.054 | pinometostat 0.149 | [5] 0.063

RDH13 (UniProt Q8NBN7)
Chain of UniProt Q8NBN7 (Q8NBN7 whole entry, looked up): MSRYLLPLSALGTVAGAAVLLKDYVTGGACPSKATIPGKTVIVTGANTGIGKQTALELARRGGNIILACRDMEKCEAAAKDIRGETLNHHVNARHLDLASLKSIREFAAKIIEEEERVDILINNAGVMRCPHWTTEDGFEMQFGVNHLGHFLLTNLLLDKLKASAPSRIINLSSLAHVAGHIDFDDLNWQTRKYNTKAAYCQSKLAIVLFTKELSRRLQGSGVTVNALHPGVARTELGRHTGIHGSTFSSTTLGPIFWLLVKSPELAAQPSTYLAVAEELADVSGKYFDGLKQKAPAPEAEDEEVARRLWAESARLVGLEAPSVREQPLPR
inactive: IRAK-1-4 Inhibitor I 0.012 | ibrutinib 0.03 | [1] -0.054 | ralimetinib -0.031 | [2] -0.061 | [3] -0.184 | [4] -0.029 | pinometostat -0.057 | [5] -0.051 | [6] 0.111

SDHAF2 (UniProt Q9NX18)
Chain of UniProt Q9NX18 (Q9NX18 whole entry, looked up): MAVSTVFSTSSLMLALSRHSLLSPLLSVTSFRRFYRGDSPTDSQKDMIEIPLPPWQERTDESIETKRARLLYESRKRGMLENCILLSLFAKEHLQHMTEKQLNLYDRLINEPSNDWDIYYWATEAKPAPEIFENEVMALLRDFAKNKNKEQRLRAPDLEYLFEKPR
inactive: IRAK-1-4 Inhibitor I 0.013 | ibrutinib -0.004 | [1] 0.124 | ralimetinib -0.044 | [2] -0.011 | [3] -0.042 | [4] 0.084 | pinometostat -0.014 | [5] 0.015 | [6] -0.01

RRAGC (UniProt Q9HB90)
Chain of UniProt Q9HB90 (Q9HB90 whole entry, looked up): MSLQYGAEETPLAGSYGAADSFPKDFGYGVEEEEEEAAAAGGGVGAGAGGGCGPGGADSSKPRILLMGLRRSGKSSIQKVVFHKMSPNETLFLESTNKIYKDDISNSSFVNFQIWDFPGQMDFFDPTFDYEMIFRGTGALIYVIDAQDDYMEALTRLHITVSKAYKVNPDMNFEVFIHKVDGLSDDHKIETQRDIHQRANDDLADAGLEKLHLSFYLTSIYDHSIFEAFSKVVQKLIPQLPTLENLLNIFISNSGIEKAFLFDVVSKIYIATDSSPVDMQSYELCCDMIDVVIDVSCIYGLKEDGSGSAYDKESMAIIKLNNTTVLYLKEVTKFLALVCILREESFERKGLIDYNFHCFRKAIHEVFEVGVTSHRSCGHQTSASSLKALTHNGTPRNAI
inactive: IRAK-1-4 Inhibitor I 0.033 | ibrutinib -0.009 | [1] -0.057 | ralimetinib -0.056 | [2] 0.004 | [3] -0.18 | [4] 0.068 | pinometostat -0.008 | [5] 0.024 | [6] 0.034

RNF14 (UniProt Q9UBS8)
Chain of UniProt Q9UBS8 (Q9UBS8 whole entry, looked up): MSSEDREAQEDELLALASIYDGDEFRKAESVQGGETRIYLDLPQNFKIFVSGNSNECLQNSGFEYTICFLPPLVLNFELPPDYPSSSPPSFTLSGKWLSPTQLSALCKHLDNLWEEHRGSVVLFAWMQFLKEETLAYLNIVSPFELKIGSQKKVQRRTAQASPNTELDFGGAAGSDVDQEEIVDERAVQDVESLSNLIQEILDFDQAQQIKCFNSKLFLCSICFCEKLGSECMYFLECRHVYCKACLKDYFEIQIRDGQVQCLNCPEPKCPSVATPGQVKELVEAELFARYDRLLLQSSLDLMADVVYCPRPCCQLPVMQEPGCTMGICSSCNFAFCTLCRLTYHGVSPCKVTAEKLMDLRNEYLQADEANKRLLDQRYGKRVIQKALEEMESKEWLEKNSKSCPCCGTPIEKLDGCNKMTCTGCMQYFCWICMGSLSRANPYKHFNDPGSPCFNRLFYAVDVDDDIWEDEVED
inactive: IRAK-1-4 Inhibitor I 0.019 | ibrutinib 0.006 | [1] 0.011 | ralimetinib -0.008 | [2] -0.035 | [3] -0.039 | [4] 0.014 | pinometostat -0.075 | [5] 0.006 | [6] -0.05

RAC1 (UniProt P63000)
inactive: IRAK-1-4 Inhibitor I -0.053 | ibrutinib 0.036 | [1] 0.038 | ralimetinib -0.01 | [2] 0.27 | [3] 0.051 | [4] -0.026 | pinometostat -0.127 | [5] -0.093 | [6] -0.002

RPS6KA3 (UniProt P51812)
Chain of UniProt P51812 (P51812 whole entry, looked up): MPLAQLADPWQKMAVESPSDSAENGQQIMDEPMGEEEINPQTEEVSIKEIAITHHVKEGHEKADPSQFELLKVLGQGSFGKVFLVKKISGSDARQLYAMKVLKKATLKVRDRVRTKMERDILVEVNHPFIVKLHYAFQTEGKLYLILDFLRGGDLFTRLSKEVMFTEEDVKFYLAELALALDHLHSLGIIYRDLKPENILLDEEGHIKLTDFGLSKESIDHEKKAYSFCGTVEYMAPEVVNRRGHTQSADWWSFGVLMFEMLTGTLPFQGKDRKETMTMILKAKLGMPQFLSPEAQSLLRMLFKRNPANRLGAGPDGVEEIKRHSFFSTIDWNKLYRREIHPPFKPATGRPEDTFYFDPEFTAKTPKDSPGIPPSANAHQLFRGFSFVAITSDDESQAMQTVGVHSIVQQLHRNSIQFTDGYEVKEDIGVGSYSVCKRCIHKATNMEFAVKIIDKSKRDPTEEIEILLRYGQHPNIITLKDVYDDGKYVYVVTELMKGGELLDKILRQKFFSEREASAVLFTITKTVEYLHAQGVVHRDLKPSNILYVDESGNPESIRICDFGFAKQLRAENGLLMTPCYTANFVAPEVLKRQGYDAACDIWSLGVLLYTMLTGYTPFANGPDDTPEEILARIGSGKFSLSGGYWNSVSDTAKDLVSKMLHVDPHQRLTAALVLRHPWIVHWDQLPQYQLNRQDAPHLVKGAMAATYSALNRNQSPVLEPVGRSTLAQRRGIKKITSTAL
inactive: IRAK-1-4 Inhibitor I 0.03 | ibrutinib -0.048 | [1] -0.194 | [2] -0.061 | [3] -0.076 | [4] 0.121 | pinometostat 0.011 | [5] 0.01 | [6] 0.001
active: ralimetinib -0.359
